The values that follow come from PubChem BioAssay AID488890 (Southern Research Specialized Biocontainment Screening …, 2010).

The term inhibition denotes the change of the read-out against control, counted positive when it falls.

SMILES strings stand for the structures. The whole screen tested about 320,000 compounds, of which about 1,300 (0.41%) were called active. Another 3% or so got no clear call; they are omitted. No rule for the calls is given here. These entries were drawn from the full list. Entries with a potency or affinity are not part of this list.

A short description of the assay: growth inhibition of non-replicating M. tuberculosis (AID 488890).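 Also: plate controls were DMSO cells for no effect and high antibiotic wells for full effect.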 The conditions noted are these: Mycobacterium tuberculosis non-replicating, at 25 µM, stronger effect = higher value.
For `CCc1cccc(C)c1NC(=O)CN(C)Cc1ccccc1F`, the inhibition worked out at 23.6%. Turning to `C[C@H](CO)N1C[C@H](C)[C@@H](CN(C)C(=O)Nc2ccc(C(F)(F)F)cc2)Oc2c(NC(=O)Nc3ccccc3)cccc2C1=O`, the inhibition came to 32.4%. For `Cc1ccc(OCCCCN2CCC(C)CC2)c(Br)c1` the value was 49.3%; for `CC1CCN(CCCOc2ccc(Br)cc2Cl)CC1`, 33.5%. For `Cc1ccc(C)c(NC(=S)NCCc2c[nH]c3ccccc23)c1` the value was 67%; for `O=[N+]([O-])c1ccc2nc(SCc3cn4cccnc4n3)[nH]c2c1`, -20.2%. On to `c1ccc2[nH]c(SCc3cn4ccccc4n3)nc2c1`, for which the inhibition was -0.59%. Regarding `NC(=O)CSc1nc2ccc([N+](=O)[O-])cc2[nH]1`, the inhibition is 3.31%. The same measure for `Clc1ccc2nc(CSc3ncn[nH]3)cn2c1`: -31.7%; for `CCC(CO)NCc1sccc1C` (configuration not stated): -5.31%; for `Cc1cccc(C(=O)NC(=S)Nc2ccc(S(=O)(=O)N3CCN(C)CC3)cc2)c1`: 52.2%.

On to `Cc1c(O)ccc(/C=N/Nc2ncccc2[N+](=O)[O-])c1O`, for which the inhibition is -1.95%.

As to `O=C(N/N=C/c1cc(Cl)cc([N+](=O)[O-])c1O)c1cc(-c2ccccn2)nc2ccccc12`, the inhibition is 4.78%. Regarding `Cc1cc(C(=O)N/N=C/c2cc(Cl)cc([N+](=O)[O-])c2O)c2ccccc2n1`, the inhibition came to 54.6%. For `O=[N+]([O-])c1cc(/C=N\Nc2ccccn2)ccc1Cl` the value was -14.6%; for `COc1cc(/C=N/Nc2nc3ccccc3s2)cc([N+](=O)[O-])c1O`, 22%; for `COc1cccc(/C=N/Nc2ncccc2[N+](=O)[O-])c1OC`, 1.4%. For `CN(C(=O)COC(=O)c1ccccc1SCC(=O)N1CCCC1)C1CCS(=O)(=O)C1` (configuration not stated) the value was -9.96%. For `Cc1ccccc1CCNC(=O)C1CC(O)CN1C(=O)Nc1ccccc1` (configuration not stated) the value was -7.09%. Take `O=S(=O)(NCc1ccccc1F)c1cccc(S(=O)(=O)N2CCOCC2)c1`: the inhibition was -6.99%. For `O=C(NC(=S)Nc1ccc(Cl)cn1)c1cc([N+](=O)[O-])ccc1N1CCOCC1` the value was 5.35%; for `Cc1ccc(S(=O)(=O)N2CCN(C(=O)c3ccccc3)CC2)cc1`, 9.38%; for `COc1ccc(CCNC(=O)C(=O)c2c(C)[nH]c3ccccc23)cc1`, 12%. As to `O=C(NCCc1ccccc1)c1ccc(Br)o1`, the inhibition came out at 73.4%.

Take `NC(=O)NCCC1=CCCCC1`: the inhibition was -8.64%.

Take `COc1ccc(C(=O)NCCC2=CCCCC2)cc1`: the inhibition was determined as 71.4%. The same measure for `O=C(NCCC1=CCCCC1)c1ccc(Cl)cc1`: 76.5%. The same measure for `CCN(CC)C(=O)c1cccc(NC(=O)c2cc(-c3ccccn3)nc3ccccc23)c1`: 57%; for `Cc1nnc2sc(SCC(=O)Nc3ccc(Br)cc3)nn2c1=O`: -4.78%. For `CCOc1ccccc1C(=O)NC1CC2CCCC(C1)N2C1CC1` (configuration not stated) the value was 0.26%; for `CCOc1ccc(S(=O)(=O)N2CCOCC2)cc1NC(=O)CN1C(=O)NC(C)(c2ccccc2)C1=O` (configuration not stated), 6.19%; for `Nc1ncnc(Sc2ccccc2)c1[N+](=O)[O-]`, 67.8%.

In the case of `Cc1nc(Sc2ccccc2)c(C#N)c(C)c1[N+](=O)[O-]`, the inhibition was determined as 16.8%.

Take `C#CCN(CC=C)C(=O)c1ccc(OC2CCN(S(=O)(=O)N(C)C)CC2)cc1`: the inhibition was -9.64%. Take `Cc1ccnc(NC(=O)C2COc3ccccc3O2)c1` (configuration not stated): the inhibition came out at 2.12%. The same measure for `O=C(CCC1COc2ccccc2O1)Nc1ccc(Cl)cn1` (configuration not stated): 79.7%. Turning to `O=C(C1COc2ccccc2O1)N1CCCC1` (configuration not stated), the inhibition is 70.2%. The same measure for `CC1CCCN(C(=O)C2COc3ccccc3O2)C1` (configuration not stated): 57.7%; for `O=C(Nc1ccncc1)C1COc2ccccc2O1` (configuration not stated): 29.1%. With `Cc1cccc(NC(=O)C2COc3ccccc3O2)n1` (configuration not stated), the inhibition came to 75.7%. `O=C(Nc1ccccn1)C1COc2ccccc2O1` (configuration not stated): the inhibition worked out at 77%. For `O=C(COC(=O)C1COc2ccccc2O1)Nc1cccc(Cl)c1` (configuration not stated) the value was 6.42%. The same measure for `CCOC(=O)CNC(=O)CN1CCC(c2nc3ccccc3[nH]2)CC1`: -5.38%; for `COc1ccc(N/C=C/C(=O)c2ccc(Oc3ncccn3)cc2)cc1`: -0.22%. The same measure for `C/C(CC(=O)NC1CCCCC1)=N\NC(=O)Cc1ccc(-c2ccccc2)cc1`: 9.13%; for `O=C(C1=C[C@@H](c2ccccc2)C[C@@H](OCc2ccc(CO)cc2)O1)N1CCN(Cc2ccc3c(c2)OCO3)CC1`: 38.2%. On to `O=C(CNC(=O)Cc1ccccc1)NCC(=O)OCc1ccc(C(=O)c2ccccc2)cc1`, for which the inhibition worked out at 4.67%. For `COc1ccc(-n2nc(C(=O)NCC(=O)NCc3cccc(F)c3)c3ccccc3c2=O)cc1Cl` the value was -7.9%; for `O=S(=O)(c1ccc2nc(COc3ccccc3)[nH]c2c1)N1CCOCC1`, -3.8%. With `CC(C)(C)C(=O)CN1C2=NCCCN2c2ccccc21`, the inhibition amounted to 12.1%.

As for `CCOc1ccc(N(CC(=O)NCc2ccccc2)S(=O)(=O)c2ccc(C)cc2)cc1`, the inhibition was determined as 0.73%. `CC1CCCC(NC(=O)C2COc3ccccc3O2)C1C` (configuration not stated): the inhibition was 17.1%. `COC(=O)c1ccccc1NC(=O)C1COc2ccccc2O1` (configuration not stated): the inhibition amounted to 59.7%. In the case of `COC(=O)c1ccc(C)c(NC(=O)C2COc3ccccc3O2)c1` (configuration not stated), the inhibition came to 57.8%. Consider `CCN(CC1COc2ccccc2O1)C(=S)NC1CC2CCC1C2` (configuration not stated), for which the inhibition is 0.66%. Regarding `Cc1[nH]c2ccccc2c1C(=O)C(C)OC(=O)c1ccccc1NCCO` (configuration not stated), the inhibition was determined as 17.8%. Consider `CCCCN(Cc1ccco1)S(=O)(=O)c1csc(C(N)=O)c1`, for which the inhibition turned out to be 38.5%. For `CSc1ccccc1C(=O)N(C)C(c1ccccc1)c1ccccc1` the value was 13.8%; for `CCNc1nc(NC(C)C)nc(SCCOc2ccc(C)cc2)n1`, 6.84%.

For the molecule `Cc1cc(OCCCn2ccnc2)cc(C)c1Cl`, the inhibition was -6.72%. The same measure for `Clc1ccc(SCCCCn2cncn2)cc1`: 26.1%.

Take `C=CCc1cc(C)ccc1OCCCn1ccnc1`: the inhibition was determined as 26.9%. For `Cc1cc(OCCCn2ccnc2)ccc1[N+](=O)[O-]` the value was 39.3%. With `Clc1ccc(SCCn2ccnc2)cc1`, the inhibition was found to be 71.2%. For the molecule `C=CCc1cc(Cl)ccc1OCCn1ccnc1`, the inhibition was 31.9%. For `Cc1cc(C)cc(OCCCn2ccnc2)c1` the value was 76%; for `Cc1ccc(OCCCn2ccnc2)cc1C`, 70.8%. For `CS(=O)(=O)N1CCC(C(=O)NCCN2CCN(Cc3ccccc3)CC2)CC1` the value was -1.43%. For `Cc1ccc(-c2csc(N3CCC[C@@H]3C(=O)NCCn3c(C(F)(F)F)nc4ccccc43)n2)cc1` the value was 42.9%; for `C[C@@H](NC(=O)c1nc[nH]c1C(=O)N[C@H](C)c1ccccc1)c1ccccc1`, 66%. As for `O=C(O)c1ccc2c(=O)n3cc(C(=O)c4ccccc4O)cc(Cl)c3nc2c1`, the inhibition is -0.88%. For `Fc1ccc2c(c1)C(c1ccncc1)=NNC(c1ccc(Br)cc1)=N2` the value was 21.1%.

Take `O=C(N/N=C/c1ccc2cccnc2c1)c1ccco1`: the inhibition was 14.9%. For `COc1ccc(CCNS(=O)(=O)c2c(N)n(C)c(=O)n(C)c2=O)cc1OC`, the inhibition turned out to be 3.12%. On to `CCOc1ccc(C(=O)Nc2cc(S(=O)(=O)Nc3ccccc3Cl)ccc2N2CCOCC2)cc1`, for which the inhibition worked out at 4.51%. As to `CS(=O)(=O)N(CC(=O)NCC1CCCO1)c1cc(Cl)cc(Cl)c1` (configuration not stated), the inhibition is -12.1%.

Take `Cc1ccc(OCCCn2ccnc2)c(Br)c1`: the inhibition came out at 27.2%.

`Clc1cc(Br)ccc1OCCn1ccnc1`: the inhibition worked out at 40%.

On to `Clc1ccc(OCCn2ccnc2)c2ccccc12`, for which the inhibition came to 17.9%. Take `Clc1ccccc1OCCCn1ccnc1`: the inhibition is -0.75%. `O=C(CCNC(=O)C1CCN(S(=O)(=O)c2ccccc2)CC1)NCCc1ccc(Cl)cc1`: the inhibition stood at 1.82%. For `CN1CCN(C(=O)C2CCCN(S(=O)(=O)c3ccc(Br)cc3)C2)CC1` (configuration not stated) the value was 8.61%; for `COc1ccc(CCn2c(N3CCN(Cc4ccccc4)CC3)nc3c2c(=O)[nH]c(=O)n3C)cc1`, 15.1%; for `CC1(c2nnc(-c3cccc(Cl)c3)o2)CC(c2ccc(F)cc2)=NO1` (configuration not stated), 70.9%. Consider `CC1(c2nnc(-c3ccccc3)o2)CC(c2ccccc2)=NO1` (configuration not stated), for which the inhibition turned out to be 79.5%. With `CC1(c2nnc(-c3ccc(Cl)cc3)o2)CC(c2cccc(Cl)c2)=NO1` (configuration not stated), the inhibition came to 79.6%. `CC1(c2nnc(-c3ccc(Cl)cc3)o2)CC(c2ccc(Cl)cc2)=NO1` (configuration not stated): the inhibition amounted to 36.6%. Regarding `Cc1ccc(OCCn2ccnc2)c(C)c1`, the inhibition was found to be 6.35%.

In the case of `CCOc1cc(/C=C2\CCn3c2nc2cc(Cl)ccc2c3=O)ccc1O`, the inhibition is 9%. For `CN(c1ccccc1)S(=O)(=O)c1cc(Cl)ccc1Cl` the value was 28.7%. With `CCOc1cc(NC(=O)c2ccccc2OC)c(OCC)cc1NC(=O)c1ccccc1`, the inhibition came to 8.11%. The same measure for `C/C(=N\NC(=O)c1ccc2c(c1)OCO2)c1ccc2c(c1)OCO2`: 41.2%.

On to `C/C(=N\NC(=O)c1ccccc1)c1ccc2c(c1)OCO2`, for which the inhibition amounted to 35.4%.

`O=C(CCSc1ccccc1)NCc1cccnc1`: the inhibition was -1.43%. Consider `CN1C(=O)/C(=C/C=C/c2ccco2)C(=O)NC1=S`, for which the inhibition is -21.1%.

Take `Cc1ccc(N2C(=O)NC(=O)/C(=C\C=C\c3ccco3)C2=O)cc1`: the inhibition stood at 18.7%. Turning to `Cc1cc(C)cc(N2C(=O)NC(=O)/C(=C\C=C\c3ccco3)C2=O)c1`, the inhibition came to 2.52%. `O=C1NC(=O)N(Cc2ccc(F)cc2)C(=O)/C1=C\C=C\c1ccco1`: the inhibition amounted to 75.2%.

For the molecule `Cc1ccc(N2C(=O)NC(=O)/C(=C\C=C\c3ccco3)C2=O)cc1C`, the inhibition amounted to 13%.

For the molecule `O=C1NC(=O)N(c2ccccc2)C(=O)/C1=C/C=C/c1ccco1`, the inhibition is -12.6%. For `COc1ccc(NC(=O)CCNS(=O)(=O)c2ccccc2F)cc1S(N)(=O)=O` the value was -0.54%. For `Cc1ccccc1C1c2[nH]c3ccccc3c2CCN1C(=O)c1ccc(=O)n(C)n1` (configuration not stated) the value was 10.8%.

`CCOC(=O)c1c(C)c(C)n(Cc2ccc(OC)c(OC)c2)c1C`: the inhibition was 16.5%. For `Cc1cc(C(=O)COc2ccccc2C(N)=O)c(C)n1CC1CCCO1` (configuration not stated) the value was -26.6%. For `Cc1cc(C(=O)COc2ccccc2C(N)=O)c(C)n1C` the value was 4.7%.

With `CCN(CC(=O)NC(=O)NCc1ccco1)Cc1nc2ccccc2c(=O)[nH]1`, the inhibition amounted to 12.9%. Turning to `COCCNC(=O)Cc1c(C)c2c(cc(C)c3c(C(C)(C)C)coc32)oc1=O`, the inhibition turned out to be 26.6%.

As for `O=C(CCc1nnc2n(Cc3ccc(F)cc3)c(=O)c3ccccc3n12)N1CCN(c2ccccn2)CC1`, the inhibition was -3.25%. As to `O=C(Nc1ccc(Cl)cc1)OCCn1nnnc1C(c1ccccc1)N1CCOCC1` (configuration not stated), the inhibition came to 4.68%. As for `COc1ccc(S(=O)(=O)N2CCCCC2)cc1NC(=O)c1ccc([N+](=O)[O-])o1`, the inhibition was found to be 1.5%. The same measure for `CCN1CCN(c2ccc(S(=O)(=O)N3CCCCC3)cc2NC(=O)c2ccccc2)CC1`: -11.8%; for `O=C(Nc1ccc(S(=O)(=O)N2CCOCC2)cc1)c1ccc(Br)o1`: -0.17%; for `O=C(Nc1ccc(S(=O)(=O)N2CCOCC2)cc1)c1ccc(Cl)s1`: 5.17%. Consider `Cc1ccc(C(=O)Nc2cccc(S(=O)(=O)N3CCCC3)c2)o1`, for which the inhibition is -4.97%. With `Cc1ccc(NC(=O)c2ccc([N+](=O)[O-])s2)cc1S(=O)(=O)N1CCOCC1`, the inhibition amounted to 43.2%. The same measure for `NS(=O)(=O)c1ccc(NC(=O)c2ccc(S(=O)(=O)N3CCOCC3)o2)cc1`: 1.05%; for `O=C(Nc1cc(S(=O)(=O)N2CCOCC2)ccc1N1CCOCC1)c1ccc([N+](=O)[O-])s1`: 50.4%.
